Experimental findings from PubChem BioAssay (NCATS) are described below.

A short description of test [1]: Primary qHTS for small molecule stabilizers of the endoplasmic reticulum resident proteome: Secreted ER Calcium Modulated Protein (SERCaMP) assay (AID 1508630). To be noted: SH-SY5Y GLuc-SERCaMP (Gaussia luciferase released on ER calcium loss) secretion, thapsigargin, luminescence; series mostly up to 38.4 µM. In outline: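 The SH-SY5Y reporter protocol was run at 3 concentrations up to 38.3 uM (primary) or 11 concentrations (follow-up): 16 h compound, 100 nM thapsigargin for 4 h, then extracellular luciferase luminescence.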

Test [2] in a line: A High-Content qHTS Against Drug Library for the Identification of Small Molecules that Inhibit DYT1 Early Onset Primary Dystonia-Associated Cell Pathology (AID 1645839; calls by dose curve). The settings on record: HEK293 Flp-In EGFP-delE TorsinA, punctate imaging, 48 h; series mostly up to 46.1 µM. The method in brief: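 High-content imaging quantified EGFP-TorsinA mislocalization in HEK293-derived cells inducibly expressing DYT1 mutant torsinA, after 48 h exposure to compound given together with tetracycline induction. Cell count served as a toxicity channel alongside %pathology.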
On the technique in general: Quantitative high-throughput screening tests each substance at several concentrations.

Test [3] has as its target Cytochrome P450 2D6 (Homo sapiens) (UniProt P10635). Kind of test: Cytochrome P450 family 2 subfamily D member 6 (CYP2D6) small molecule antagonists: luciferase biochemical (cell-free) qHTS assay (AID 1645840; active = well fitted curve in the direction sought with a large enough effect in the repeat runs; an effect the other way counts as inactive or inconclusive; also: nearly all actives have a fitted effect of over 55% in size; also: potency is read from the fitted curve at half-maximal effect). The settings on record: P450-Glo CYP2D6 enzyme, luciferin luminescence, 1 h; series mostly up to 57.4 µM. In outline: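 P450-Glo CYP2D6 system: proluciferin substrate converted by enzyme to luciferin, read by luminescence proportional to activity. Enzyme-substrate mix with compound 10 min at room temperature, then NADPH regeneration 1 h before detection reagent.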

For test [4], the target named is Cytochrome P450 2C9 (Homo sapiens) (UniProt P11712). Nature of the test: Cytochrome P450 family 2 subfamily C member 9 (CYP2C9) small molecule antagonists: luciferase biochemical (cell-free) qHTS assay (AID 1645842; active = well fitted curve in the direction sought with a large enough effect in the repeat runs; an effect the other way counts as inactive or inconclusive; also: nearly all actives have a fitted effect of over 55% in size; also: potency is read from the fitted curve at half-maximal effect). The settings on record: P450-Glo CYP2C9 enzyme assay, luciferin luminescence; series mostly up to 57.4 µM. In outline: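 P450-Glo CYP2C9 system: proluciferin substrate with enzyme in mix containing 0.4% BSA, 10 min at room temperature, then NADPH regeneration solution added and incubated 1 h at 37C. Detection reagent stopped reaction; luminescence read after 20 min as RLU.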
Sequence of Cytochrome P450 2C9 (Homo sapiens) (P11712 whole entry, looked up): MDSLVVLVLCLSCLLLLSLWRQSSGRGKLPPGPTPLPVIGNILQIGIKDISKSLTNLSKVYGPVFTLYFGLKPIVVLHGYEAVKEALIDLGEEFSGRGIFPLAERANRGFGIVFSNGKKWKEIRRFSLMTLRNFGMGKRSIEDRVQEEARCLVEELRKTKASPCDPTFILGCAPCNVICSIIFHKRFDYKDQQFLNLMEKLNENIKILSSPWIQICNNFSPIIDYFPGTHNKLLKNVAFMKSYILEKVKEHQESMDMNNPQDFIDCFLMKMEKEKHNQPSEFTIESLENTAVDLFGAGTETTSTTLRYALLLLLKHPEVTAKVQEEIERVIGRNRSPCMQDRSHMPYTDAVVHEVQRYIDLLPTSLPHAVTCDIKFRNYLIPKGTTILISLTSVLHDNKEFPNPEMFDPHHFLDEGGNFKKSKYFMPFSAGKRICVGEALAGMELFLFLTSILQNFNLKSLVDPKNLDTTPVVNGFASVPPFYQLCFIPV

Test [5] addresses Papain (Carica papaya) (UniProt P00784). Kind of test: Primary qHTS assay for inhibitors of the protease papain (AID 1645873).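 Also: papain turnover of Z-FR-AMC read as the AMC fluorescence gain over 10 min.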 The settings on record: papain Z-FR-AMC cleavage, AMC fluorescence; series mostly up to 49.8 µM.
The nature of test [6]: Primary qHTS for inhibitors of nuclear receptor binding SET domain protein 2 (NSD2) in an isogenic RCH-ACV NSD2 p.E1099K mutant (9B) (AID 1645876). Also: nearly all actives have a fitted effect of over 70% in size. Also: potency is read from the fitted curve at half-maximal effect. The settings on record: RCH-ACV NSD2 E1099K (9B) viability, CellTiter-Glo, 72 h; series mostly up to 44.9 µM.
A short description of test [7]: Primary qHTS for inhibitors of nuclear receptor binding SET domain protein 2 (NSD2) in an RCH-ACV wild type WT cells (2C) (AID 1645877). Also: nearly all actives have a fitted effect of over 70% in size. Also: potency is read from the fitted curve at half-maximal effect. The settings on record: RCH-ACV (leukaemia line) NSD2 WT (2C) viability, CellTiter-Glo, 72 h; series mostly up to 44.9 µM.
The nature of test [8]: NCATS anti-infectives library activity on HEK293 viability as a counter-qHTS vs the C. elegans viability qHTS (AID 1745854). To be noted: HEK293 viability counter-screen; series mostly up to 41.8 µM. In outline:
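CellTiter-Glo luminescence, read on a CCD imager, scored viability of HEK293 cells after 24 hr compound exposure at 37C. Library tested in several concentrations, 1:5 steps, up to 41.7 uM; digitonin served as control.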

Test [9] concerns the target Cytochrome P450 3A4 (Homo sapiens) (UniProt P08684). Kind of test: Cytochrome P450 family 3 subfamily A member 4 (CYP3A4) small molecule antagonists: luciferase qHTS assay (AID 1645841; active = well fitted curve in the direction sought with a large enough effect in the repeat runs; an effect the other way counts as inactive or inconclusive; also: nearly all actives have a fitted effect of over 45% in size). The settings on record: P450-Glo CYP3A4 enzyme assay, luciferin luminescence; series mostly up to 57.4 µM. The method in brief:
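Luminescent CYP3A4 activity readout: compounds plus enzyme-substrate mix 10 min at room temperature, reaction started with NADPH regenerating system for 1 h, stopped with detection reagent, read after 20 min. Ketoconazole served as control.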

Values joined by “and” are separate entries in the source; they are usually repeats but may differ in a detail not shown here. Equal entries are not always repeated. Inconclusive results are not listed. Active and inactive are the calls of the source. Unless noted, calls follow the shape of the dose curve; as a rule, active = well fitted curve in the direction sought with a large enough effect; inconclusive = small, poorly fitted or top-dose-only effect, or another doubt; inactive = no such curve, though single readings can be large; an effect the other way counts as inactive or inconclusive.

Sequence of Cytochrome P450 2D6 (Homo sapiens) (P10635 whole entry, looked up): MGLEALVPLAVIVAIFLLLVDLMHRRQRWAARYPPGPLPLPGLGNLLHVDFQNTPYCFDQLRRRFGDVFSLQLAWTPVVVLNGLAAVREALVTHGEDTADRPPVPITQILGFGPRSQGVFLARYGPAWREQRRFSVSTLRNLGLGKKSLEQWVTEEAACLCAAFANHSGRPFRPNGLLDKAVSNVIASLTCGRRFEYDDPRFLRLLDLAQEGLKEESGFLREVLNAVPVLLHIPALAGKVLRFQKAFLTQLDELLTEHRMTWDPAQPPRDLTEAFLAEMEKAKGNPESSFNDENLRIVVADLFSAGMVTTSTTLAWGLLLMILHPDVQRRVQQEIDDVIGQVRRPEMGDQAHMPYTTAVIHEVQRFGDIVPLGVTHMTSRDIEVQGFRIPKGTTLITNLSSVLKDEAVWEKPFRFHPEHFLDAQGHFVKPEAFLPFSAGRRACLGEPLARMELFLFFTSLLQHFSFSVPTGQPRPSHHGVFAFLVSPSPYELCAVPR
Sequence of Papain (Carica papaya) (P00784 whole entry, looked up, the tested form may be a part): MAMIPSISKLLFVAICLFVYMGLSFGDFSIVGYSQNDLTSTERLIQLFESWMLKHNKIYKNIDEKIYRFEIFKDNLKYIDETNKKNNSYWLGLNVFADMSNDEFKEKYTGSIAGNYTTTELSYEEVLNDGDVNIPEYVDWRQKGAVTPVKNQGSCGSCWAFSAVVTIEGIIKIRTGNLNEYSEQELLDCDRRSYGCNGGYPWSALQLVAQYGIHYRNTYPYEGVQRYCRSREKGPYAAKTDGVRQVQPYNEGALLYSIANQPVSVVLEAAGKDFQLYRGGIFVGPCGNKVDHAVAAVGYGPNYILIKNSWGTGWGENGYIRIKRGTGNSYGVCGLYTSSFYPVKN
Sequence of Cytochrome P450 3A4 (Homo sapiens) (P08684 whole entry, looked up): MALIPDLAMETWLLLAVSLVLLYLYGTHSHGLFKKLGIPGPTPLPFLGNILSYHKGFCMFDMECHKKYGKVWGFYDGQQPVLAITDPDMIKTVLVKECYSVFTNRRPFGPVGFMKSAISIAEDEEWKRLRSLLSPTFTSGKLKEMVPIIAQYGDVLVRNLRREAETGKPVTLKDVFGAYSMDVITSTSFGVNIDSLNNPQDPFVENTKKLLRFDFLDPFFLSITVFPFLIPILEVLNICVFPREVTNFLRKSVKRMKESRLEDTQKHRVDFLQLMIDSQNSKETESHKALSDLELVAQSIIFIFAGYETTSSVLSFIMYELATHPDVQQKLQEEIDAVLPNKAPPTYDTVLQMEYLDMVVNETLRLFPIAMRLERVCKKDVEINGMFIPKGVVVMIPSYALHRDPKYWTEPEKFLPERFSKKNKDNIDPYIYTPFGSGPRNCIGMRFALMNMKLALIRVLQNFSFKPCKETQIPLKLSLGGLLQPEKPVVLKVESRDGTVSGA

As for `COc1ccc(CN(CCN(C)C)c2ccccn2)cc1`, the Potency result in test [1], in [2], in test [4], in [5], in test [6] and in test [7] was “inactive” in each case. In addition, the Potency in test [3] is 195 nM (active) and 213 nM (active).
As for `C=CCc1ccccc1OCC(O)CNC(C)C` (configuration not stated), the Potency entry in test [1], in test [2], in [4], in [5], in test [6] and in test [7] was “inactive” throughout. Moreover, in [3], the Potency is 6.92 µM (active) and 8.49 µM (active). Moreover, the molecule was classed as inactive in test [8].
Consider `O=C1CC2(CCCC2)CC(=O)N1CCCCN1CCN(c2ncccn2)CC1`, for which the Potency entry in test [1], in [2], in test [4], in test [5], in test [6] and in test [7] was “inactive” throughout. For the same molecule, in test [3], the Potency is 17.4 µM (active) and 13.5 µM (active).
`NC(=O)N1c2ccccc2C=Cc2ccccc21`: the Potency result in test [1], in test [2], in test [3], in test [4], in test [5] and in [6] was “inactive” throughout. For the same molecule, the Potency entry in test [7] was “inactive”.
In the case of `O=c1[nH]c(=O)n([C@H]2C[C@H](O)[C@@H](CO)O2)cc1Br`, the Potency entry in test [1], in [2], in test [3], in test [4] and in test [5] was “inactive” each time. Further, the Potency in test [6] is 0.841 µM (active); in [7], 0.75 µM (active).
As for `O=C(O)CCCCCCCC(=O)O`, the Potency result in [1], in [2], in [3], in test [4], in [5] and in [6] was “inactive” throughout. Moreover, the Potency result in [7] was “inactive”.
On to `CO[C@@]1(NC(=O)CSCC#N)C(=O)N2C(C(=O)O)=C(CSc3nnnn3C)CS[C@@H]21`, for which the Potency entry in [1], in test [2], in test [3], in test [4], in test [6] and in test [7] was “inactive” throughout.
For `COc1ccc([C@@H]2Sc3ccccc3N(CCN(C)C)C(=O)[C@@H]2OC(C)=O)cc1`, the Potency entry in test [1], in test [2], in [3], in test [4], in test [5] and in test [6] was “inactive” each time. Further, the Potency result in test [7] is “inactive”.
For the molecule `CCCN(CCC)C(=O)C(CCC(=O)O)NC(=O)c1ccccc1` (configuration not stated), the Potency entry in test [1], in test [2], in test [3], in test [4], in test [5] and in test [6] was “inactive” throughout. In test [7], the Potency result is “inactive”.
Consider `C[N+](C)(C)CCCCCCCCCC[N+](C)(C)C`, for which the Potency result in test [1], in [2], in [3], in [4], in [5] and in test [6] was “inactive” in each case. Also, the Potency entry in [7] is “inactive”.
Regarding `CCn1cc(C(=O)O)c(=O)c2cc3c(cc21)OCO3`, the Potency entry in test [1], in test [2], in test [3], in [4], in test [6] and in [7] was “inactive” each time.
Take `CNC1(C)C2CCC(C2)C1(C)C` (configuration not stated): the Potency result in test [1], in test [2], in test [3], in test [4], in test [5] and in test [6] was “inactive” each time. Also, the Potency result in test [7] was “inactive”.
As to `Cc1nc2ccccn2c(=O)c1CCN1CCC(C(=O)c2ccc(F)cc2)CC1`, the Potency entry in test [1], in test [2], in [4] and in [6] was “inactive” each time. In [3], the Potency is 2.19 µM (active).
For `C#CCN(C)CCCOc1ccc(Cl)cc1Cl`, the Potency entry in [1], in [2], in test [5], in test [6] and in [7] was “inactive” each time. In addition, the Potency was 1.55 µM (active) in test [3] and 30.9 µM (active) in test [4].
For `CN(C)CCN(Cc1cccs1)c1ccccn1`, the Potency entry in test [1], in test [2], in test [4], in [5], in test [6] and in test [7] was “inactive” each time.
In the case of `CCN(Cc1ccncc1)C(=O)C(CO)c1ccccc1` (configuration not stated), the Potency result in [1], in test [2], in [3], in test [5], in test [6] and in test [7] was “inactive” throughout.
As for `C[C@H](CS)C(=O)N1CCC[C@H]1C(=O)O`, the Potency result in [1], in test [2], in test [3], in [4], in test [6] and in [7] was “inactive” in each case. Moreover, the call in test [8] was inactive.
As for `CCN1CCC[C@H]1CNC(=O)c1c(O)c(Cl)cc(Cl)c1OC`, the Potency entry in test [1], in test [2], in test [4], in test [5], in [6] and in test [7] was “inactive” throughout.
On to `COc1ccc(CCN(C)CCCC(C#N)(c2cc(OC)c(OC)c(OC)c2)C(C)C)cc1OC` (configuration not stated), for which the Potency entry in [1], in [2] and in [5] was “inactive” in each case. Besides, in test [7], the Potency is 15 µM (active).
Regarding `C[C@]12CCC(=O)C=C1CC[C@@H]1[C@@H]2C(=O)C[C@@]2(C)[C@H]1CC[C@]2(O)C(=O)CO`, the Potency result in [1], in test [2], in test [3], in test [4], in test [6] and in test [7] was “inactive” each time.
Take `Cc1nc2c([nH]1)c(=O)n(C)c(=O)n2Cc1ccco1`: the Potency result in test [1], in test [2], in test [4], in test [5] and in test [7] was “inactive” throughout.
In the case of `NC(N)=NC(=O)Cc1c(Cl)cccc1Cl`, the Potency entry in test [1], in [2], in test [4] and in test [5] was “inactive” each time.
As for `Cc1nnc(SCC2=C(C(=O)O)N3C(=O)[C@@H](NC(=O)Cn4cnnn4)[C@H]3SC2)s1`, the Potency result in [1], in test [2], in test [4], in [5] and in test [6] was “inactive” in each case.
With `CC(C)NCC(O)c1cc(O)cc(O)c1` (configuration not stated), the Potency entry in [1], in test [2], in [4], in test [5], in [6] and in test [7] was “inactive” throughout.
As for `CN(C)CCOC(=O)COc1ccc(Cl)cc1`, the Potency entry in test [1], in [2], in test [4], in test [5], in test [6] and in [7] was “inactive” in each case.
As to `CN=C(NC#N)NCCSCc1nc[nH]c1C`, the Potency result in test [1], in [2], in test [5], in test [6] and in [7] was “inactive” in each case. Besides, in test [4], the Potency was 13.8 µM (active).
Take `Cc1ccc(Cl)c(Nc2ccccc2C(=O)O)c1Cl`: the Potency entry in test [1] and in test [3] was “inactive” throughout.
As to `CSc1ccc(C(=O)c2[nH]c(=O)[nH]c2C)cc1`, the Potency result in [1], in [2], in test [4], in test [5], in test [6] and in [7] was “inactive” throughout.
Turning to `Nc1ncn([C@@H]2O[C@H](CO)[C@@H](O)[C@H]2O)c(=O)n1`, the Potency result in [1], in test [3], in test [4] and in test [5] was “inactive” throughout. The result in [9] was inactive. For the same molecule, the Potency in test [6] is 10.5 µM (active); in test [7] it was 9.34 µM (active).
